Legend:
Test in all cases: PBM binding z-score (relative to random genomic background probes); higher = stronger binding; sequences stand for … in GC…GCGATTGACAGCGTAGAATGAAGG
[1] = system: FXR:RXRa (NR concentration 270 nM, RXRa partner concentration 90 nM)
Method in brief: (§1)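 Custom Agilent 4×180K protein-binding microarrays carried double-stranded probes, each with a 34-nt variable region. These regions held direct-repeat seeds, single-nucleotide variants, half-site ablations and random human genomic background sequences. Ligand-free nuclear receptor dimers were incubated on the arrays for 1 h, antibodies against each partner (one per run) detected binding, and scanned fluorescence was regression-normalized. Binding z-scores take the random background probes as reference.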

[2] = system: LXRa:RXRa (NR concentration 270 nM, RXRa partner concentration 90 nM)
Method in brief: as §1

[3] = system: LXRa homodimer (NR concentration 270 nM)
Method in brief: as §1

[4] = system: LXRb:RXRa (NR concentration 270 nM, RXRa partner concentration 90 nM)
Method in brief: as §1

[5] = system: LXRb homodimer (NR concentration 270 nM)
Method in brief: as §1

[6] = system: PPARa:RXRa (NR concentration 270 nM, RXRa partner concentration 90 nM)
Method in brief: as §1

[7] = system: PPARg:RXRa (NR concentration 180 nM, RXRa partner concentration 90 nM)
Method in brief: as §1

[8] = system: PPARg:RXRa 270nM:90nM, anti-RXR (NR concentration 270 nM, RXRa partner concentration 90 nM)
Method in brief: as §1

[9] = system: PPARg:RXRa 30nM:10nM, anti-RXR (NR concentration 30 nM, RXRa partner concentration 10 nM)
Method in brief: as §1

[10] = system: PPARg:RXRa 90nM:30nM, anti-RXR (NR concentration 90 nM, RXRa partner concentration 30 nM)
Method in brief: as §1

[11] = system: PPARg:RXRa DBDmut IVT, anti-RXR (DBD mutation: RXRa K156A/R161A, NR concentration 270 nM, RXRa partner concentration 90 nM)
Method in brief: as §1

[12] = system: PPARg:RXRa IVT, anti-PPARg (NR concentration 270 nM, RXRa partner concentration 90 nM)
Method in brief: as §1

[13] = system: PPARg DBDmut:RXRa IVT, anti-PPARg (DBD mutation: PPARg1 K132A/R137A, NR concentration 270 nM, RXRa partner concentration 90 nM)
Method in brief: as §1

[14] = system: PPARg DBDmut IVT, anti-PPARg (DBD mutation: PPARg1 K132A/R137A, NR concentration 270 nM)
Method in brief: as §1

[15] = system: PPARg homodimer (NR concentration 180 nM)
Method in brief: as §1

[16] = system: PXR:RXRa (NR concentration 270 nM, RXRa partner concentration 90 nM)
Method in brief: as §1

[17] = system: PXR homodimer (NR concentration 270 nM)
Method in brief: as §1

[18] = system: RARa:RXR (NR concentration 270 nM, RXRa partner concentration 90 nM)
Method in brief: as §1

[19] = system: RARa homodimer (NR concentration 270 nM)
Method in brief: as §1

[20] = system: RARb:RXRa (NR concentration 270 nM, RXRa partner concentration 90 nM)
Method in brief: as §1

Sequence	PBM binding z-score [1]	PBM binding z-score [2]	PBM binding z-score [3]	PBM binding z-score [4]	PBM binding z-score [5]	PBM binding z-score [6]	PBM binding z-score [7]	PBM binding z-score [8]	PBM binding z-score [9]	PBM binding z-score [10]	PBM binding z-score [11]	PBM binding z-score [12]	PBM binding z-score [13]	PBM binding z-score [14]	PBM binding z-score [15]	PBM binding z-score [16]	PBM binding z-score [17]	PBM binding z-score [18]	PBM binding z-score [19]	PBM binding z-score [20]
CGTCCAAGGTCAATGCTAGTTCAGTGAAAGCATT	7.07	4.94	1.4	3.86	0.707	4.84	3.72	4.27	1.01	2.95	2.97	3.31	1.63	0.145	3.77	5.51	2.79	4.79	0.972	5.1
GCTAGTTGCTCAGTAAAAGGTCACACACCGGTCG	3.27	4.03	4.51	4.02	0.393	4.42	2.23	3.52	1.06	2.88	0.44	1.7	-0.262	0.0665	2.95	4.84	0.686	5.72	1.56	4.1
CCGACTGGGGCAAAAGTTACCATACTCAGTACGA	-0.402	-0.339	-0.126	-0.0156	-0.764	2.49	5.28	6.09	4.45	6.52	4.08	3.59	-0.127	-0.288	0.506	-0.414	-0.137	-0.0334	-0.135	0.202
ACTATTAGTTGAGGCGAGGGCAACCGATAGGTTG	0.489	0.289	0.0582	0.0711	0.108	0.378	0.389	0.0046	0.138	-0.0218	0.169	0.559	0.713	0.82	0.794	0.918	0.305	0.644	0.393	1.4
AATACAGGGTCATCGTAGGCCACAGTACGCACAG	7.48	6.72	3.33	4.97	1.33	5.98	7.16	6.32	2.8	5.05	3.1	4.6	2.5	1.08	2.97	5.59	0.511	5.47	1.06	4.59
AGTCTAAGTTCATCTAGGTAACGTAAGATATGCT	4.07	4.07	1.92	2.09	0.539	3.17	1.72	2.24	0.691	1.31	0.694	2.11	1.22	1.39	1.48	4.78	8.13	2.24	0.123	3.55
CCTACTGGGCCATTCCGAGGTCATTGATCATATG	2.71	3.36	4.85	3.28	0.27	3.5	1.58	2.59	0.281	1.54	4.18	4.34	0.312	-0.485	1.24	4.4	4.22	3.88	0.0189	2.63

— the supplement of paper PMC6555819
